Screens from PubChem BioAssay.
Sampled rows, rich in hits. Any-hit rate of the full collection: about 2.2%.
EWS-Fli inh: EWS/Fli transcriptional activity inhibition. A673 NR0B1-luciferase reporter, viability-normalised. inhibition, % at 12.6 µM. hit rate 0.67% among 350,000. AID 651661;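 active = mean inhibition of at least 50% after viability correction, with every replicate also passing that limit; inconclusive = mean reaches 50% but only one of two replicates passes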;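 note: firefly luciferase signal divided by Alamar Blue viability fluorescence both relative to DMSO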
LGR2 antag: blocks bursicon-induced cAMP signaling via Drosophila LGR2. hit rate 0.35% among 380,000. HEK293 LGR2, CRE-luciferase, bursicon-stimulated, 4 h. AID 720647. inhibition, % at 9.99 µM;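 active = drop in luminescence signal, shown as inhibition above about 50% in the replicate tests, limit read from the data, passing the limit was not always enough; inconclusive = probably only some replicates passing the limit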;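 note: agonist challenge used bursicon conditioned medium at about half maximal strength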
PAX8 inh HTS: PAX8 transcriptional activity inhibition. hit rate 1.2% among 360,000. inhibition, % at 12.6 µM. RMG-I TPO-luciferase reporter, SteadyGlo, 24 h;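 active = mean replicate inhibition at least 60% with every replicate also reaching 60%; inconclusive = only one of the two criteria is met; inactive = mean below 60% and not all replicates reaching 60%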;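 note: luciferase light reporting Pax8 driven TPO promoter activity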
LMP1 NFkB inh: Epstein-Barr LMP1 NF-kappaB reporter inhibition | LMP1-induced NF-kappaB luciferase reporter cells, luminescence | inhibition, % at 12.5 µM | hit rate 0.69% among 350,000 | AID 504558; in the data active = inhibition above about 41%; inconclusive = no clear call, values can overlap the other calls
Shn3 3UTR inh: inhibitors of Schnurri-3 3'UTR reporter in osteoblasts; Clone20 osteoblast Shn3 3'UTR firefly luciferase, 24 h; inhibition, % at 12.5 µM; hit rate 0.52% among 360,000;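 active = mean inhibition of at least 75% with every replicate also reaching 75%; inconclusive = mean inhibition at least 75% but some replicate below; inactive = mean inhibition below 75%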
MITF TRPM1 inh: MITF TRPM1 promoter inhibition in SK-MEL-5 cells; SK-MEL-5 TRPM1 promoter luciferase, 24 h; inhibition, % at 12.5 µM; hit rate 0.83% among 330,000;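 active = mean inhibition across replicates of 60% or more, whatever share of single replicates reaches that level; inconclusive = some that reach 60%, reason not given; inactive = mean inhibition across replicates below 60%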
Large screens that a line does not name were inactive.

O=C(O)[C@@H]1[C@@H](CO)[C@@H]2Cn3c(ccc(C4=CCCC4)c3=O)[C@H]1N2C(=O)Cc1ccccn1	none (no result: PAX8 inh HTS, LMP1 NFkB inh, Shn3 3UTR inh, MITF TRPM1 inh)
CCN1[C@@H]2Cn3c(ccc(-c4cccc(C(=O)N(C)C)c4)c3=O)[C@H]1[C@@H](C(=O)OC)[C@@H]2CO	none (no result: LMP1 NFkB inh, Shn3 3UTR inh, MITF TRPM1 inh)
CC1CCC/C=C/C2CC(O)CC2C(O)/C=C/C(=O)O1 (configuration not stated)	PAX8 inh HTS 127, MITF TRPM1 inh 85 (no result: EWS-Fli inh, LGR2 antag)
O=C(Cc1ccncc1)N1CCCCN2[C@H](C1)[C@@H](c1ccc(C#CC3(O)CCCC3)cc1)[C@@H]2CO	none (no result: EWS-Fli inh, LMP1 NFkB inh, Shn3 3UTR inh, MITF TRPM1 inh)
COc1ccc(-n2nnnc2C(c2cc3ccccc3o2)N2CCC(n3c(=O)[nH]c4ccccc43)CC2)cc1 (configuration not stated)	LGR2 antag 76 (no result: LMP1 NFkB inh, MITF TRPM1 inh)
CCN1C[C@]2(C)CC[C@H](O)[C@]34C1[C@H](C[C@H]23)[C@@]1(O)C[C@H](OC)[C@H]2C[C@@H]4[C@@H]1C2O (some centres not stated)	LMP1 NFkB inh 90
CCOc1cc2c(cc1OCC)-n1cccc1C(c1ccc(C(C)C)cc1)NC2 (configuration not stated)	Shn3 3UTR inh 90
C/C=C/c1ccc(C2[C@@H]3CN(C(=O)C4CCOCC4)C[C@H]2N3)cc1 (some centres not stated)	none (no result: LMP1 NFkB inh, Shn3 3UTR inh, MITF TRPM1 inh)
C#CCOc1cc(C2C3=C(COC3=O)Nc3cc4c(cc32)OCO4)ccc1OC (configuration not stated)	EWS-Fli inh 63, PAX8 inh HTS inconclusive
COc1cccc(-c2ccc3c(c2)C2c4cnnn4-c4ccccc4C(=O)N2CC3)c1 (configuration not stated)	EWS-Fli inh 59 (no result: LMP1 NFkB inh, Shn3 3UTR inh, MITF TRPM1 inh)
O=C1NC(=O)N(CCc2ccc(F)cc2)C(=O)/C1=C\C=C\c1ccccc1	MITF TRPM1 inh 90
COc1cc2cc(C(=O)N3CC(COS(C)(=O)=O)c4ccc(O)cc43)[nH]c2c(OC)c1OC (configuration not stated)	LMP1 NFkB inh 90, Shn3 3UTR inh 95, MITF TRPM1 inh 110 (no result: EWS-Fli inh, LGR2 antag, PAX8 inh HTS)
COc1cccc(-c2ccc([C@@H]3[C@H](CO)N4CCCCN(C(=O)Cc5ccncc5)C[C@@H]34)cc2)c1	none (no result: EWS-Fli inh, LMP1 NFkB inh, Shn3 3UTR inh, MITF TRPM1 inh)
C[C@H]1CCC/C=C/C2C[C@H](O)CC2[C@H](O)/C=C/C(=O)O1 (some centres not stated)	Shn3 3UTR inh 94, MITF TRPM1 inh 80 (no result: EWS-Fli inh, LGR2 antag, PAX8 inh HTS)
O=C(CCCc1ccc(N(CCCl)CCCl)cc1)NCc1ccccc1	LMP1 NFkB inh 42 (no result: MITF TRPM1 inh)
COC1=C[C@@H]2C3=C([C@@H]2C1=O)[C@@H](NC(C)=O)CCc1cc(OC)c(OC)c(OC)c13	none (no result: LGR2 antag)
COC(=O)C1CN(C#N)N(c2ccc(Cl)cc2)C12c1ccccc1-c1ccccc12 (configuration not stated)	LGR2 antag 100, Shn3 3UTR inh 97, MITF TRPM1 inh 98 (no result: EWS-Fli inh, PAX8 inh HTS)
Cc1ccccc1-c1ccc([C@@H]2[C@H]3CN(C(=O)Cc4ccccn4)CCCCN3[C@H]2CO)cc1	none (no result: LMP1 NFkB inh, Shn3 3UTR inh, MITF TRPM1 inh)
CC=Cc1ccc2n(c1=O)C[C@H]1[C@H](CO)[C@@H](C(=O)OC)[C@@H]2N1C(=O)CC1CC1 (mixture of isomers)	none (no result: LMP1 NFkB inh, Shn3 3UTR inh, MITF TRPM1 inh)
O=C(O)[C@@H]1[C@@H](CO)[C@@H]2Cn3c(ccc(-c4ccccc4)c3=O)[C@H]1N2C(=O)C1CCCCC1	none (no result: LMP1 NFkB inh, Shn3 3UTR inh, MITF TRPM1 inh)
COc1ccc2c(c1)C(NC(C)=O)CCc1cc(OC)c(OC)c(OC)c1-2 (configuration not stated)	EWS-Fli inh 55, PAX8 inh HTS 84
c1ccc(CCn2nnnc2CN2CCC(n3nnc4ccccc43)CC2)cc1	none (no result: EWS-Fli inh, LGR2 antag, PAX8 inh HTS)
COC(=O)[C@H]1[C@H](CO)[C@H]2Cn3c(ccc(-c4ccccc4F)c3=O)[C@@H]1N2	none (no result: LMP1 NFkB inh, Shn3 3UTR inh, MITF TRPM1 inh)
C=CCN1C(=O)NC(=O)/C(=C/C=C/c2ccccc2)C1=O	MITF TRPM1 inh 94 (no result: LGR2 antag)
Cc1ccc2c(C)c3ccc4ccccc4c3c[n+]2c1	MITF TRPM1 inh 68
O=C(NC(=C(Cl)Cl)P(=O)(c1ccccc1)c1ccccc1)c1ccccc1	PAX8 inh HTS 108
COc1cc2c(c(OC)c1OC)-c1ccc(O)c(=O)cc1C(NC(C)=O)CC2 (configuration not stated)	EWS-Fli inh 59, PAX8 inh HTS 85
CC1(CCCc2ccc(N(CCCl)CCCl)cc2)NC(=O)NC1=O (configuration not stated)	LMP1 NFkB inh 48 (no result: MITF TRPM1 inh)
O=C(NN=Cc1ccc(N(CCCl)CCCl)cc1)c1cccnc1	LMP1 NFkB inh 47
CCCOP(=O)(OCCC)C(NC(=O)c1ccccc1)=C(Cl)Cl	none
CCCC[C@@H](C)C[C@@H](C)C(=O)N(C)[C@@H](CC(C)C)C(=O)N[C@H](C(=O)N(C)[C@H](C(=O)N1C[C@@H](O)C[C@H]1C(=O)N1C(=O)C=C[C@@H]1C)C(C)C)C(C)OC(C)=O (some centres not stated)	MITF TRPM1 inh 100 (no result: EWS-Fli inh, LGR2 antag, PAX8 inh HTS)
NC(Cc1ccc(F)cc1)c1csc(Nc2ncccn2)n1 (configuration not stated)	PAX8 inh HTS 74 (no result: LMP1 NFkB inh, MITF TRPM1 inh)
COc1ccc2c(c1OC)CN1CCc3cc4c(cc3[C@H]1C2)OCO4	none (no result: EWS-Fli inh, LGR2 antag, PAX8 inh HTS)
Cc1nc2ccccc2n1C1CCN(Cc2nnnn2CCc2ccccc2)CC1	LMP1 NFkB inh 47 (no result: EWS-Fli inh, LGR2 antag)
C[C@H](CO)N1C[C@H](C)[C@H](CN(C)C(=O)Oc2ccccc2)OCc2ccccc2-c2c(n(C)c3ccccc23)C1=O	none (no result: LMP1 NFkB inh, Shn3 3UTR inh, MITF TRPM1 inh)
O=C1NC(=O)C2(CCCc3ccc(N(CCCl)CCCl)cc32)N1 (configuration not stated)	none
O=C(NN=Cc1ccc(N(CCCl)CCCl)cc1)c1cccc([N+](=O)[O-])c1	none
O=C(O)[C@@H]1[C@@H](CO)[C@@H]2Cn3c(cccc3=O)[C@H]1N2C(=O)c1ccccc1	none (no result: PAX8 inh HTS, LMP1 NFkB inh, Shn3 3UTR inh, MITF TRPM1 inh)
O=c1[nH]c2ccccc2n1C1CCN(C(c2cc3ccccc3o2)c2nnnn2-c2ccc3c(c2)OCCO3)CC1 (configuration not stated)	LGR2 antag 96, PAX8 inh HTS 103 (no result: LMP1 NFkB inh, MITF TRPM1 inh)
CN(C)CC#Cc1ccc([C@@H]2[C@H]3CN(C(=O)Cc4ccccn4)CCCCN3[C@H]2CO)cc1	none (no result: LMP1 NFkB inh, Shn3 3UTR inh, MITF TRPM1 inh)
COc1cc2c(cc1OC)C(C1c3cc4c(cc3CCN1C)OCO4)OC2=O (configuration not stated)	none
COC(=O)N1Cc2ccccc2-n2nncc2C1	none (no result: MITF TRPM1 inh)
COC(=O)[C@@H]1[C@@H](CO)[C@@H]2Cn3c(ccc(-c4ccccc4F)c3=O)[C@H]1N2Cc1ccncc1	none (no result: LMP1 NFkB inh, Shn3 3UTR inh, MITF TRPM1 inh)
N#Cc1cccc(-c2ccc([C@H]3[C@H]4CN(C(=O)Cc5cccnc5)CCCCN4[C@H]3CO)cc2)c1	none (no result: LMP1 NFkB inh, Shn3 3UTR inh, MITF TRPM1 inh)
CCC1CN2CCc3cc(OC)c(OC)cc3C2CC1CC1NCCc2c1[nH]c1ccc(O)cc21 (configuration not stated)	LGR2 antag 100, PAX8 inh HTS 101, LMP1 NFkB inh 83, Shn3 3UTR inh 92, MITF TRPM1 inh 97
COc1cc(/C=C/[N+](=O)[O-])ccc1OC(=O)c1cccnc1	EWS-Fli inh 56 (no result: LGR2 antag)
